{"source": "PubChem BioAssay (NCATS)", "note": "Results filed as inconclusive are left out. Unmarked numbers belong to inactive results. Calls come from the whole dose curve; as a rule, active = well fitted curve in the direction sought with a large enough effect; inconclusive = small, poorly fitted or top-dose-only effect, or another doubt; inactive = no such curve, though single readings can be large or run the other way. % is set by controls: 0 for no effect and ±100 for the full control effect.", "data": [{"target": "phosphoglycerate mutase (Leishmania major) (UniProt Q4Q090)", "sequence (Q4Q090 1-553)": "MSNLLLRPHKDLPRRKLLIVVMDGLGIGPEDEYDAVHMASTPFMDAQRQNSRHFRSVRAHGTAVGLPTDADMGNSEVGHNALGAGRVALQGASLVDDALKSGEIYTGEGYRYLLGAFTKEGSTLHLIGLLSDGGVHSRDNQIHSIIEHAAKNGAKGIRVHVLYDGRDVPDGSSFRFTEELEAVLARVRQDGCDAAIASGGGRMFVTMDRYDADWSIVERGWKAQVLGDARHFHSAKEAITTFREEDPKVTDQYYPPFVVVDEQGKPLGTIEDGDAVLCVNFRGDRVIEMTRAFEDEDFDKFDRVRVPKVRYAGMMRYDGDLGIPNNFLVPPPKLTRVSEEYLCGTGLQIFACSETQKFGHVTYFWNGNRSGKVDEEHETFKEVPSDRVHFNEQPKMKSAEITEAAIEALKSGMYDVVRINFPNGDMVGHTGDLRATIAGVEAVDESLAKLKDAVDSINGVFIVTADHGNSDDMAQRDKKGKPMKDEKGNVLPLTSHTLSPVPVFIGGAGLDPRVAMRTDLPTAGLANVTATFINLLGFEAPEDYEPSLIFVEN", "experiment": "qHTS Validation Assay to Find Inhibitors of Phosphoglycerate Mutase (AID 504548)", "conditions": "biochemical enzyme activity; series mostly up to 57.5 µM; activity change, negative = inhibition: at the top concentration", "text": "NIH Molecular Libraries Probe Production Network [MLPCN]\nNIH Chemical Genomics Center [NCGC]\nPI Name: Malcolm Walkinshaw, University of Edinburgh\nSeveral species of the Trypanosomatidae family of parasitic protozoans cause a spectrum of diseases throughout the tropical and subtropical world. Sleeping sickness, caused by two subspecies of Trypanosoma brucei, is endemic to areas of sub-Saharan Africa, while Chagas disease, a manifestation of Trypanosoma cruzi infection, is prevalent throughout Central and South America. In addition, many species of Leishmania are responsible for a range of cutaneous and visceral diseases, causing ulcers, destructive lesions and kalaazar, a lethal infection of the viscera. Collectively, these organisms infect 30 million people worldwide (~500 million live in endemic areas), and account for ~130,000 deaths annually. Given their debilitating and prevalent nature, trypanosomatid parasites impose a heavy medical, economic and social burden on entire populations, primarily in the developing world. The problem is further exacerbated by the fact that existing treatments have progressed little in the past 50 years, and current drugs show high toxicity and poor efficacy.\nBlood-stream stages of T. brucei are entirely dependent on glycolysis as a source of ATP, and the tricarboxylic acid cycle and oxidative phosphorylation are both repressed. Glycolysis in axenically cultured T. cruzi, representing the intracellular pathogenic stage, is also essential for these parasites. […] Previous studies have shown that the glycolytic enzyme, phosphoglycerate mutase (PGAM), is a viable target for drugs to kill these parasites. […] Furthermore, the cobalt centers present within PGAM are only found in trypanosomatid and plant PGAMs, and are known to be required for activity, thereby providing an additional target. Moreover, trypanosomatid PGAMs are completely different from the enzyme that performs the same function in humans: the parasite and host enzymes share no structural or even mechanistic features; specificity is therefore unlikely to be an issue.\nNCGC Assay Protocol Summary:\nBriefly, 3ul of substrate buffer (all columns) are dispensed into Greiner white solid bottom 1536-well assay plates. Compounds are then transferred via Kalypsys pin tool equipped with 1536-pin array (10nl slotted pins, V&P Scientific, San Diego, CA). Following addition of compound, 1ul of Lm PGAM (1.25nM final concentration, columns […]) is added to initiate the reaction; columns 3-4 receive only TEA buffer as negative controls. The plates are then incubated at room temperature for 45 minutes. Kinase-GloPlus reagent is added (2ul) and plates incubated for 10 minutes, before being transferred to a ViewLux high-throughput CCD imager (PerkinElmer) wherein single end-point measurements of luminescence are acquired using a clear filter. All reagents are diluted in an assay buffer consisting of 100 mM TEA (pH 7.6), 5 mM MgCl2 and 0.01% Tween-20.", "units": {"activity change, negative = inhibition": "%"}, "values": [{"molecule": "CC[N+](CC)(CC)CCOc1cccc(OCC[N+](CC)(CC)CC)c1OCC[N+](CC)(CC)CC", "activity change, negative = inhibition": 2.77}, {"molecule": "Cc1cn([C@H]2C[C@H](N=[N+]=[N-])[C@@H](CO)O2)c(=O)[nH]c1=O", "activity change, negative = inhibition": 0.385}, {"molecule": "Nc1nnc(-c2cccc(Cl)c2Cl)c(N)n1", "activity change, negative = inhibition": 2.75}, {"molecule": "NC(CO)C(=O)NNCc1ccc(O)c(O)c1O", "note": "(stereo not given)", "activity change, negative = inhibition": 2.17}, {"molecule": "OCCN1CCN(CCCN2c3ccccc3Sc3ccc(C(F)(F)F)cc32)CC1", "activity change, negative = inhibition": 5.56}, {"molecule": "Clc1ccc(C(c2ccccc2Cl)C(Cl)Cl)cc1", "note": "(stereo not given)", "activity change, negative = inhibition": 4.2}, {"molecule": "CCOC(=O)Nc1ccc(NCc2ccc(F)cc2)nc1N", "activity change, negative = inhibition": 10.1}, {"molecule": "COc1nc(C)nc(Cl)c1NC1=NCCN1", "activity change, negative = inhibition": -0.837}, {"molecule": "CC12CC3CC(C)(C1)CC(N)(C3)C2", "activity change, negative = inhibition": 8.87}, {"molecule": "CCN1CCCC1CNC(=O)c1cc(S(=O)(=O)CC)c(N)cc1OC", "note": "(stereo not given)", "activity change, negative = inhibition": -4.73}, {"molecule": "Clc1ccccc1C(c1ccccc1)(c1ccccc1)n1ccnc1", "activity change, negative = inhibition": 17.1}, {"molecule": "CC#C[C@]1(O)CC[C@H]2[C@@H]3CCC4=CC(=O)CCC4=C3[C@@H](c3ccc(N(C)C)cc3)C[C@@]21C", "activity change, negative = inhibition": -3.69}, {"molecule": "CN1C(C(=O)Nc2ccccn2)=C(O)c2ccccc2S1(=O)=O", "activity change, negative = inhibition": 2.36}, {"molecule": "NCCS(=O)(=O)O", "activity change, negative = inhibition": -0.0189}, {"molecule": "O=C(CCCN1CCC(O)(c2ccc(Cl)cc2)CC1)c1ccc(F)cc1", "activity change, negative = inhibition": 5.19}, {"molecule": "O=C(C1CCCCC1)N1CC(=O)N2CCc3ccccc3C2C1", "note": "(stereo not given)", "activity change, negative = inhibition": -2.84}, {"molecule": "CCOC(=O)C(C)(C)Oc1ccc(Cl)cc1", "activity change, negative = inhibition": 16.8}, {"molecule": "N[C@@H](Cc1c[nH]c2ccc(O)cc12)C(=O)O", "activity change, negative = inhibition": 12.7}, {"molecule": "COc1ccccc1OCC(O)CN1CCN(CC(=O)Nc2c(C)cccc2C)CC1", "note": "(stereo not given)", "activity change, negative = inhibition": -0.887}, {"molecule": "CCC1(C)CC(=O)NC1=O", "note": "(stereo not given)", "activity change, negative = inhibition": -2.91}, {"molecule": "COc1cc2c(c(OC)c1OC)-c1ccc(OC)c(=O)cc1[C@@H](NC(C)=O)CC2", "activity change, negative = inhibition": 1.04}, {"molecule": "Nc1nc2c(ncn2COC(CO)CO)c(=O)[nH]1", "activity change, negative = inhibition": 12}, {"molecule": "CC(CCc1ccc(O)cc1)NCCc1ccc(O)c(O)c1", "note": "(stereo not given)", "activity change, negative = inhibition": -4.04}, {"molecule": "COc1ccccc1N1CCN(CC(O)COc2cccc3ccccc23)CC1", "note": "(stereo not given)", "activity change, negative = inhibition": 11.4}, {"molecule": "COc1cc2nc(N(C)CCCNC(=O)C3CCCO3)nc(N)c2cc1OC", "note": "(stereo not given)", "activity change, negative = inhibition": -9.63}, {"molecule": "CN1CCC(=C2c3ccccc3CC(=O)c3sccc32)CC1", "activity change, negative = inhibition": -9.78}, {"molecule": "Fc1ccc([C@@H]2CCNC[C@H]2COc2ccc3c(c2)OCO3)cc1", "activity change, negative = inhibition": 6.16}, {"molecule": "NS(=O)(=O)c1cc2c(cc1Cl)NCNS2(=O)=O", "activity change, negative = inhibition": -5.91}, {"molecule": "CC1COc2c(N3CCN(C)CC3)c(F)cc3c(=O)c(C(=O)O)cn1c23", "note": "(stereo not given)", "activity change, negative = inhibition": -2.19}, {"molecule": "CC(COc1ccccc1)N(CCCl)Cc1ccccc1", "note": "(stereo not given)", "activity change, negative = inhibition": 16.9}, {"molecule": "O=C1Cc2cc(CCN3CCN(c4nsc5ccccc45)CC3)c(Cl)cc2N1", "activity change, negative = inhibition": 22.6}, {"molecule": "Nc1c2c(nc3ccccc13)CCCC2", "activity change, negative = inhibition": -4.47}, {"molecule": "COc1ccc2c(c1)c(CC(=O)O)c(C)n2C(=O)c1ccc(Cl)cc1", "activity change, negative = inhibition": 0.682}, {"molecule": "NC(=O)NO", "activity change, negative = inhibition": -3.41}, {"molecule": "COc1cc2nc(N3CCN(C(=O)c4ccco4)CC3)nc(N)c2cc1OC", "activity change, negative = inhibition": -4.23}, {"molecule": "Cn1ccc2cc3c(cc21)CCN3C(=O)Nc1cccnc1", "activity change, negative = inhibition": -5.44}, {"molecule": "O=c1c(-c2ccc(O)cc2)coc2cc(O)cc(O)c12", "activity change, negative = inhibition": -6.26}, {"molecule": "CN1CCC(=C2c3ccccc3C=Cc3ccccc32)CC1", "activity change, negative = inhibition": 5.59}, {"molecule": "O=C(c1ccc(OCCN2CCCCC2)cc1)c1c(-c2ccc(O)cc2)sc2cc(O)ccc12", "activity change, negative = inhibition": -1.38}, {"molecule": "Cn1cnc2c1c(=O)[nH]c(=O)n2C", "activity change, negative = inhibition": 17.7}]}]}
